Test results from PMC5540273 (PLoS ONE, 2017).

Experiments:
[1] = system: FGFR1
[2] = system: FGFR2
[3] = system: FGFR3
[4] = system: ERBB2
[5] = system: FLT1
[6] = system: T1, ERK5
T1 construct: gene MAPK7

[7] = system: EPHB6
[8] = system: FGFR4
[9] = system: T2, FAK
T2 construct: gene PTK2

[10] = system: FLT3
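Further: kd values determined as follow-up on hits from a single-replicate KINOMEscan panel screen.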

COc1cc(OC)cc(-c2cc3cnc(N)nc3nc2NC(=O)NC(C)(C)C)c1
Kd [1]: 66 nM
Kd [2]: 310 nM
Kd [3]: 110 nM

Cc1ccc(Oc2ccc(Nc3ncnc4cc[nH]c34)cc2C)cn1
Kd [4]: 6.5 nM
Kd [5]: > 10000 nM

O=C(Nc1n[nH]c2nc(-c3ccccc3)c(Br)cc12)C1CC1 [SB-708998]
Kd [6]: > 10000 nM

COc1cc2nccc(Nc3ccc(OCc4ccc(NC(C)=O)cc4)cc3)c2cc1OC.Cl [GW440135]
Kd [5]: 680 nM

COc1cc(Nc2nccc(N3CCC(NC(=O)C4COc5ccccc5O4)C3)n2)cc(OC)c1OC (stereo not shown) [GSK1379761]
Kd [7]: 110 nM

COc1ccc(Nc2nccc(N3CCC(NS(=O)(=O)c4ccc(NC(C)=O)cc4)C3)n2)cc1 (stereo not shown) [GSK1379729]
Kd [8]: > 10000 nM

CCc1nc(-c2cccc(C)c2)c(-c2ccncc2)s1
Kd [9]: > 10000 nM

Cl.NS(=O)(=O)c1cccc(Nc2cc(-c3ccc(F)cc3)n[nH]2)c1 [GW824645]
Kd [10]: 7.5 nM

Nc1ncnc2c1ncn2-c1cccc(F)c1 [SKF-97560]
Kd [8]: > 10000 nM

Cl.c1ccc(Cn2cnc3cc(Nc4ncnc5ccccc45)ccc32)cc1 [GW272142]
Kd [7]: 510 nM

COc1ccc(-n2cnc3c(N)ncnc32)cc1 [SKF-97236]
Kd [10]: 120 nM

FC(F)(F)c1ccc(-c2ncn(CCCN3CCOCC3)c2-c2ccncc2)cc1 [SB-217780]
Kd [1]: > 10000 nM

COc1cc(Nc2nccc(N3CCC(NC(=O)C(C)c4ccc(Cl)cc4)C3)n2)cc(OC)c1OC (stereo not shown) [GSK1379757]
Kd [7]: 100 nM

O=C(NCc1cccs1)c1cc(C(=O)c2c(Cl)cccc2Cl)c[nH]1 [GW823670]
Kd [9]: > 10000 nM

Nc1nccc2scc(-c3ccc4c(c3)CCN4C(=O)Cc3ccccc3)c12 [GSK2576924]
Kd [7]: 340 nM

C[C@@H]1CC[C@H](C(=O)NC2CCCCC2)CN1c1cc(-c2ccc3c(N)n[nH]c3c2)nc(N)n1 [GSK2291363]
Kd [7]: 49 nM
